# Shown are actives, neighbours in structure and some others; about 3.7% of the full set was active somewhere.
# Wnt bcat act: activators of Wnt/beta-catenin signaling. activation, % at 9.35 µM. hit rate 1.2% among 300,000. Wnt/beta-catenin reporter cell assay, activator, plate reader; in the data active = activation above about 30%, passing the limit was not always enough; inconclusive = no clear call, values can overlap the other calls;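 also: 0% = neutral control wells and 100% = positive control wells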
# esBAF inh: inhibitors of esBAF chromatin remodeling in mouse ES cells | Bmi1-luciferase knock-in reporter, 24 h; 100% = twice the neutral-well signal | AID 602393 | reporter increase, % at 12.5 µM | hit rate 2% among 350,000; in the data active = activation above about 40%; inconclusive = no clear call, values can overlap the other calls;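 also: 0% = median of the plate's neutral control wells and 100% = double that signal; a rise in the Bmi1 reporter signal indicates esBAF inhibition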
# MITF act: activators of MITF-driven TRPM1 promoter activity in SK-MEL-5 cells; SK-MEL-5 TRPM1-promoter luciferase, 24 h; % of positive control, neutral wells = 0; activation, % at 12.5 µM; hit rate 0.75% among 300,000; AID 588334;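 active = mean activation of at least 80% with every replicate also reaching 80%; inconclusive = mean reaches 80% but some replicate falls short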;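 also: 0% = neutral control wells and 100% = parthenolide positive control wells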
# rRNA inh HTS: inhibits bacterial ribosomal RNA function over humanized ribosomes. E. coli WT GFP vs humanized-ribosome RFP mutants, fluorescence, 24 h; stronger effect = lower value; DMSO median 0, no signal -100. GFP signal change (wild-type ribosome), % (no concentration beside the values). hit rate 1.6% among 350,000. AID 720706;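 active = significant combined selectivity score with lowered wild-type GFP, culture density cut under 30%, mutant RFP and density less affected; inactive = any of these conditions unmet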
# MLL AF4-AF9 inh: blocks AF4 peptide binding to human AF9 | P42568 | AlphaScreen, biotin-AF4 peptide binding to FLAG-AF9 | inhibition, % at 10 µM | hit rate 0.47% among 350,000 | AID 651704;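 active = every replicate reaching a set inhibition limit, whatever the replicate mean, cut at about 25% in these data; inconclusive = mean inhibition reaches that limit but some replicates miss it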;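 also: 0% = plate neutral control median and 100% = total signal loss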
# Target sequence (P42568 whole entry, looked up): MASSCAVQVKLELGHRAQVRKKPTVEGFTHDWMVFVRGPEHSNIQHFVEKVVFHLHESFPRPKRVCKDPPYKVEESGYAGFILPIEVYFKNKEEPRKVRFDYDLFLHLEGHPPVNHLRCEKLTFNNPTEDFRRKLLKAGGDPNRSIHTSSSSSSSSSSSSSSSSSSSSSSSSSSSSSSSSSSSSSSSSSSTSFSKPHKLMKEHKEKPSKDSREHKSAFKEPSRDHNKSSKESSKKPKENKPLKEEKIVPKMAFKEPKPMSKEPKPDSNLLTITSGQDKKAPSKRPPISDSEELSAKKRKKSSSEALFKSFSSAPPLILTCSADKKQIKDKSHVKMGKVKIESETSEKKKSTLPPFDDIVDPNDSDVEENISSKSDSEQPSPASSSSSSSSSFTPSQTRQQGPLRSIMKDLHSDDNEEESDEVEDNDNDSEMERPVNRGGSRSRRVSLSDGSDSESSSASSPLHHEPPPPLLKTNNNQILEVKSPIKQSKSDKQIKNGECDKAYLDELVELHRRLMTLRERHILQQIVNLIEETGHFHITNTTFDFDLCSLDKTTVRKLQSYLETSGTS
# Starred values were filed as active, the others as inactive; ? = inconclusive; . = not tested or not shown.
SMILES,Wnt bcat act,esBAF inh,MITF act,rRNA inh HTS,MLL AF4-AF9 inh
COCCCNC(=O)[C@H](Cc1c[nH]c2ccccc12)NC(=O)OCc1ccccc1,-0.9,-4.0,-14.0,-3.7,-18.1
Oc1[nH]c2ccccc2c1C=Nc1ccc2c(c1)OCO2,38.8*,57.0*,?,.,.
O=C(CCC1CCCCC1)Nc1ccccc1O,25.0,41.6*,94.9*,.,.
Cc1c(C(=S)Nc2ccccc2)cnn1-c1ccc([N+](=O)[O-])cc1,.,.,14.2,.,.
O=c1cc(O)c(-c2ccc(Cl)c(Cl)c2)c(Cl)[nH]1,-1.9,10.8,-1.5,-26.9*,1.8
C[C@@H]1CN([C@@H](C)CO)C(=O)c2cccc(NC(=O)c3ccncc3)c2O[C@H]1CN(C)Cc1ccc(Oc2ccccc2)cc1,.,1.5,.,.,3.2
CC(C)NC(=O)NCC[C@H]1CC[C@H](NS(=O)(=O)c2ccc(-c3ccccc3)cc2)[C@@H](CO)O1,.,-4.0,.,-1.2,7.7
CN(C)CC(O)CN1C(=O)NC(C)(C)C1=O (stereo not drawn),-0.3,.,3.9,-6.0,-3.3
COc1ccc2c(C)nc(Nc3nc(C)c(C)c(=O)[nH]3)nc2c1,.,175.8*,.,.,.
CCOC(=O)CC1COCCN1C(=O)c1ccc2oc(Cc3ccccc3)nc2c1 (stereo not drawn),15.2,51.8*,?,9.6,1.4
C[C@@H]1CN([C@@H](C)CO)C(=O)c2cc(NS(=O)(=O)c3cccs3)ccc2O[C@@H](C)CCCCO[C@@H]1CN(C)C(=O)CCCN(C)C,.,6.8,.,-1.1,-0.7
Cc1cc(C)c2sc(N(CCN(C)C)C(=O)c3c(F)cccc3F)nc2c1,2.5,-7.2,-13.9,-37.4*,23.5
COCCOc1cc(NC(=O)c2cccc(OC)c2)c(Cl)cc1Cl,-2.6,.,-4.5,3.4,-3.0
CCOC(=O)C1=C(Nc2ccccc2)OCC1=O,.,8.4,12.6,.,.
S=c1[nH]nc(-c2cc(-c3ccccc3)n[nH]2)n1/N=C/c1cccc(Cl)c1,5.4,.,.,-16.7*,-3.1
COc1ccc(C2=C(CN(C)C)C(c3ccccc3)c3ccccc3O2)cc1 (stereo not drawn),.,70.5*,-8.1,.,.
COCC#Cc1ccc2c(c1)O[C@H](CN(C)Cc1ccc(F)cc1)[C@H](C)CN([C@@H](C)CO)S2(=O)=O,.,-7.8,.,-2.3,4.9
COc1cccc(NC(=O)C(=O)NCc2ccncc2)c1,23.0,52.0*,?,.,.
FC(F)Sc1ccc(-n2cc(-c3ccccc3)[n+]3c2CCC3)cc1,1.1,.,-24.1,.,.
C/C(=N\NC(=O)c1ccc(N/N=C(\C)c2ccc(O)cc2)cc1)c1ccc(O)cc1,4.5,1.8,-1.0,-20.6*,1.7
O=C(Nc1ccccn1)c1ccccc1,26.3,26.3,82.1*,.,-1.3
COc1ccccc1-c1nnc(SC2CCc3ccccc3NC2=O)s1 (stereo not drawn),.,-21.3,0.2,.,.
CCCN(CC1CCCO1)C(=O)c1cc(COc2cccc(OC)c2)on1 (stereo not drawn),-3.2,.,21.4,-5.1,-1.8
Cc1ccc(NC(=O)c2cc3c(s2)CCCC3)cc1,60.6*,?,147.7*,-9.3,-11.7
O=C(NCC1COc2ccccc2O1)c1cccs1 (stereo not drawn),5.1,26.6,28.4,2.3,-0.3
SMILES,Wnt bcat act,esBAF inh,MITF act,rRNA inh HTS,MLL AF4-AF9 inh
CCc1nc2ccccc2c(=O)n1NC(=O)c1c(O)c2ccccc2n(CC)c1=O,-1.3,.,2.2,-29.7*,-1.8
NS(=O)(=O)c1ccc(CCNC(=O)c2cccc3ccccc23)cc1,-1.9,-1.0,-0.6,1.5,-2.1
CN(C)/C=C/C(=O)/C=C/c1ccc(Cl)cc1Cl,?,.,92.4*,-9.0,1.4
COc1nc(Nc2ccc(C(C)C)cc2)nc(OC)n1,.,57.7*,51.1,.,.
O=C1C2C3C=CC(C4CC34)C2C(=O)N1/N=C/c1c[nH]c2ccccc12 (stereo not drawn),10.7,57.1*,-0.8,-1.6,-5.0
O=C(Nc1ccc(Cl)cc1)Nc1nnc(Cc2ccc([N+](=O)[O-])cc2)s1,48.3*,.,-3.1,-4.8,0.7
COc1ccc(C2c3ccc4ccccc4c3Oc3ncn(CCCN(C)C)c(=N)c32)cc1 (stereo not drawn),0.2,-9.3,-99.2,-51.5,33.3*
Cc1ccc(NC(=O)Nc2nnc(Cc3ccc([N+](=O)[O-])cc3)s2)cc1,8.5,.,57.1,16.2,1.6
O=C(N/N=C/c1ccco1)Nc1ccccc1,38.5*,8.9,47.7,.,.
Cc1cccc(N2CC(C(=O)Nc3ccc(S(=O)(=O)N4CCOCC4)cc3)CC2=O)c1 (stereo not drawn),-1.2,-6.0,-0.9,3.1,3.1
C/C(=C\c1ccccc1)C(=O)NCc1ccco1,32.2*,.,31.2,0.5,-0.3
COc1ccc(-n2c(COc3ccc(C)cc3)nnc2SCC(=O)O)cc1,-2.7,-5.4,-0.5,-3.3,0.7
Cc1cc(-c2ccccc2)n(-c2ccccc2)n1,10.4,51.3*,.,7.8,-5.1
CN(Cc1c(C(=O)N/N=C/c2c(F)cccc2Cl)nnn1-c1nonc1N)c1ccccc1,0.4,-10.0,-2.9,-21.6*,-0.1
COc1ccc(OC)c(NC(=O)c2ccc(Cl)cc2)c1,-1.9,-5.7,-16.8,-18.4,-0.1
CCOc1ccc(-n2cccc2C=O)cc1,1.0,.,15.4,.,.
Cc1cc(OCc2cc(C(=O)NC(C)c3cnn(C)c3)no2)cc(C)c1Cl (stereo not drawn),.,71.9*,.,.,1.8
CCOc1ccc(C(=O)Nc2ccc(Cl)cn2)cc1Cl,?,131.8*,103.0*,.,.
O=C(CN(C(=O)CNS(=O)(=O)c1ccccc1)c1ccc(Cl)cc1)NCC1CCCO1 (stereo not drawn),-0.7,-1.8,3.3,5.7,-1.8
CC1(C)CC(=O)C(C=NCCN2CCN(CC(=O)Nc3ccc(Cl)cc3)CC2)=C(O)C1,-1.8,.,-12.8,15.7,-1.0
COc1ccc2c3c(n(C)c2c1)[C@H](CO)NCC31CCN(Cc2cc(-c3ccccc3)on2)CC1,.,.,.,1.4,38.6*
O=C(O)c1ccccc1C(=O)c1ccc(N2CCCC2)c([N+](=O)[O-])c1,-0.4,14.7,4.3,-3.5,-2.2
Cc1nn(Cc2ccccc2)c(Cl)c1C(=O)NCCc1ccccc1,47.3*,.,60.1,-2.3,-0.9
CCOC(=O)c1ccc(N=C2NC(=O)CS2)cc1,.,3.4,-3.2,.,.
O=C(c1ccc2c(c1)OCO2)N1CC[C@H]2[C@H](CO)Nc3ccc(-c4ccccc4)cc3[C@H]21,.,4.8,.,-4.5,2.0
SMILES,Wnt bcat act,esBAF inh,MITF act,rRNA inh HTS,MLL AF4-AF9 inh
COc1ccc(/C=C/c2ccc3cccc(O)c3n2)c(OC)c1OC,57.3*,83.7*,16.9,-56.3,14.2
Cc1cc(Cl)ccc1OCC(=O)Nc1ccccc1CO,16.7,42.4*,37.1,.,.
Cc1ccc(/C=N/Nc2ccc(Cl)nn2)cc1,37.4*,.,95.1*,3.4,5.6
O=C(Nc1ccc(C(=O)N2CCCCC2)cc1)Nc1cccc(Cl)c1,16.7,85.7*,106.2*,3.2,-4.1
CCCCOC(=O)c1ccc(Nc2ncnc3nc[nH]c23)cc1,12.6,48.4*,77.5,5.8,6.5
CCOC(=O)NNC(=O)CCn1c2c(c3ccccc31)CCCC2,-8.6,.,9.7,-17.2*,2.0
